This is a sample that favours compounds with a hit; in the whole collection about 8.9% have one here.
ALDH1A1 block: inhibitors of human aldehyde dehydrogenase 1A1; 220,000 tested, 7.3% active; Potency, µM (titrated, usually from 75.3 µM), for the others: top-dose activity, negative = inhibition, usual class: inhibitors; AID 1030; P00352; Purified ALDH1A1, NADH fluorescence, propionaldehyde substrate; active = well fitted inhibition curve with a large enough effect, not every such curve was filed as active; inconclusive = small, poorly fitted or top-dose-only effect, or another doubt; inactive = no such curve, though single readings can be large or run the other way;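 also: potency is read from the fitted curve at half-maximal effect; plate controls were no enzyme wells and a reference inhibitor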
IMPase Li cell: membrane-permeable IMPase blocker, potentiated with lithium | CHO-M1 cells, IP1 TR-FRET (IP-One), carbachol + lithium | Potency, µM (top dose mostly 59.4 µM), for the others: at the highest dose activity, negative = IMPase inhibition, actives largely listed as inhibitors | 210,000 tested, 0.35% active | AID 1457;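 also: IP1 builds up when IMPase is blocked and the TR-FRET signal falls; potency is read from the fitted curve at half-maximal effect; plate controls were basal vehicle for no effect and high inhibitor control for full effect; nearly all actives have a fitted effect of over 50% in size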
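CHO cells stably expressing M1 receptor (2000/well, cultured 16–30 h) treated 30 min at 37C with compound plus low lithium. Cytosolic IP1 by TR-FRET (665/620 ratio and 620 channel) after 10 min lysis; AC50 by Hill fit.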
HPGD block: blocks human HPGD enzyme activity | P15428 | purified HPGD, NADH fluorescence kinetic, PGE2 substrate | Potency, µM, without a hit: top-dose activity change, negative = inhibition, hits mostly inhibitors | 150,000 tested, 4.3% active | AID 894; active = well fitted inhibition curve with a large enough effect, not every such curve was filed as active; inconclusive = small, poorly fitted or top-dose-only effect, or another doubt; inactive = no such curve, though single readings can be large or run the other way; also: potency is read from the fitted curve at half-maximal effect
Target sequence (P15428 whole entry, looked up): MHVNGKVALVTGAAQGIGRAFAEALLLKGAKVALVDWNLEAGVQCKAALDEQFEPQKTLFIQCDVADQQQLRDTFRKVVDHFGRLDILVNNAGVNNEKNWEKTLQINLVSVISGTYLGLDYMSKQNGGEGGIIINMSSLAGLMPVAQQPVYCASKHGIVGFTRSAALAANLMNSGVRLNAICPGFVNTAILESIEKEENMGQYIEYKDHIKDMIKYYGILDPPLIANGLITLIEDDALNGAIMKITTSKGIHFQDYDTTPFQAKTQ
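NADH formation kinetics: reaction with 30 uM PGE2 and 1 mM NAD+ (final), 20 nM enzyme, Tris-HCl pH 8 with Tween 20, after 15 min compound preincubation at room temperature. Fluorescence change, last versus first of five reads.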
NPSR antagonist: antagonists of human neuropeptide S receptor cAMP signaling; Q6W5P4; CHO-NPSR cells, cAMP TR-FRET, antagonist mode; Potency, µM (doses to about 38.3 µM), inactives show at the top dose activity change, negative = inhibition, usual class: inhibitors; 220,000 tested, 1% active; also: potency is read from the fitted curve at half-maximal effect; nearly all actives have a fitted effect of over 50% in size
Target sequence (Q6W5P4 whole entry, looked up): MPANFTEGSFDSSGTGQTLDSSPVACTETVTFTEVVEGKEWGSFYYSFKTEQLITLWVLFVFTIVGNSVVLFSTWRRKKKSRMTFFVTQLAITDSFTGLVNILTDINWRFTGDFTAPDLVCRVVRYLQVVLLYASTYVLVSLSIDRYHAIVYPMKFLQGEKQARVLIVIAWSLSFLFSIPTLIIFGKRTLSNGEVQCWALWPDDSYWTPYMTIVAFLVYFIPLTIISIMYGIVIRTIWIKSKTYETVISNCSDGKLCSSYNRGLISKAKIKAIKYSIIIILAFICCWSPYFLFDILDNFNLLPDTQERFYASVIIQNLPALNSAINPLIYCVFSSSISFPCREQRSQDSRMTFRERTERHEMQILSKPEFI
IMPase inh: cell-permeable inhibitors of inositol monophosphatase (IMPase). P97697. CHO-M1 cells, IP1 accumulation, HTRF TR-FRET ratio. inhibition (IP1 accumulation), % at 46.1 µM. 120,000 tested, under 10 active. AID 901; active = well fitted curve in the direction sought with a large enough effect in the signal ratio, not every such curve was filed as active; inconclusive = small, poorly fitted or top-dose-only effect, or a change in a side signal; inactive = no such curve, though single readings can be large or run the other way; the % refers to the signal ratio;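 also: cells stimulated with carbachol in lithium chloride buffer; plate controls were DMSO basal wells for no effect and reference inhibitor wells for full effect; higher means more IMPase inhibition seen as more IP1 and lower FRET ratio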
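The IP-One HTRF competitive assay in carbachol-stimulated CHO-M1 cells quantifies cellular IP1. Compounds spanned up to 46 uM final, and activity is expressed as AC50 from concentration-response fits of the ratio and donor data.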
12-hLO inh: blocks human 12-lipoxygenase activity; P18054; purified 12-hLO, xylenol orange hydroperoxide absorbance; Potency, µM (highest dose often 57.1 µM), inactives show at the highest dose activity change, negative = inhibition, usual class: inhibitors; 150,000 tested, 0.12% active; AID 1452; also: potency is read from the fitted curve at half-maximal effect; nearly all actives have a fitted effect of over 55% in size
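150 nM 12hLO, 25 mM Hepes pH 7.0 + 0.01% Triton X-100; cpd preinc 15 min RT; 40 uM arachidonic acid, 30 min RT; Fe-XO 30 min; A573/A405 ratio as read-out.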
Active calls of the source: *; ? = inconclusive; . = no result shown; [ ] = another dose, or the depositor's remark. Unless noted, calls follow the shape of the dose curve; as a rule, active = well fitted curve in the direction sought with a large enough effect; inconclusive = small, poorly fitted or top-dose-only effect, or another doubt; inactive = no such curve, though single readings can be large; an effect the other way counts as inactive or inconclusive. Unless noted, % is scaled to controls: 0 for no effect and ±100 for the full control effect.

SMILES	ALDH1A1 block	IMPase Li cell	HPGD block	NPSR antagonist	IMPase inh	12-hLO inh
COC(=O)c1ccc(N=c2sc(C(=O)OC)cc(=O)n2C)cc1	-4%	6%	.	27%	.	.
COc1ccc(C(=O)N/N=C(\Cc2ncc[nH]2)c2ccccc2)cc1	?	1%	.	0%	.	.
CCOC(=O)C1CCCN(c2c(NCCN3CCCCC3CC)c(=O)c2=O)C1 (stereo unspecified)	16%	-1%[38.3 µM]	-1%	2%[46.1 µM]	11	2%
Cc1cc(OCC(=O)N2CCc3ccccc3C2)c2c(-c3ccccc3)cc(=O)oc2c1	14µM*	41%[38.3 µM]	-18%	?	5	0%
CCOC(=O)C1=C(C)NC(=S)NC1c1ccc(-c2ccc(Cl)cc2)o1 (stereo unspecified)	4.5µM*	-4%	-10%	-37%	.	?
CCOC(=O)C(C)Oc1ncnc2cccc(F)c12 (stereo unspecified)	-7%	-4%	.	15%	.	.
CCN(C(=O)CCc1nc(-c2ccccc2F)no1)c1cc(OC)ccc1OC	?	22%[38.3 µM]	22µM*	-20%[46.1 µM]	2	-2%
Cc1cnc(C(=O)Nc2ccc(C(=O)N3CCCCC3)cc2)cn1	-3%	4%[38.3 µM]	0.28µM*	0%[46.1 µM]	-1	-3%
CC1CCCCC1NC(=O)c1ccc(S(=O)(=O)NNC(=O)c2ccncc2)cc1 (stereo unspecified)	.	.	.	5%	.	.
CCOc1ccc(NC(=O)Nc2ccc3nsnc3c2)cc1	2%	1%	.	-10%	.	.
CCOC(=O)C1=C(C)NC(=O)NC1c1cc(C)sc1C (stereo unspecified)	5%	19%[38.3 µM]	-2%	0%[46.1 µM]	0	2%
C=CCN1C(=O)/C(=C/c2ccc(OCC(=O)O)cc2)S/C1=N/c1nccs1	5µM*	-9%	-19%	-11%	.	-1%
CCS(=O)(=O)c1ccc2oc(SCC(=O)NCCC3=CCCCC3)nc2c1	-7%	21%[38.3 µM]	0%	-15%[46.1 µM]	9	-6%
CCOC(=O)c1c(C)[nH]c(C)c1C(=O)CSc1nc2ccccc2c(=O)n1-c1ccc(CC)cc1	?	6%	-7%	-33%	.	2%
O=C(c1ccc(F)cc1)N1CCC(c2ccccc2)C1 (stereo unspecified)	-2%	.	.	-10%	.	.
N#Cc1cc(C(=O)c2cc(F)ccc2O)cn(-c2nccs2)c1=O	?	-3%	11µM*	-12%	.	-4%
CC(=O)C1=C(C)NC(SCC(N)=O)=C(C#N)C1CC(C)C (stereo unspecified)	32%	-8%	.	9%	.	.
CN1C(=O)c2ccccc2N(C)C1c1ccc2c(c1)OCO2 (stereo unspecified)	?	-7%[38.3 µM]	?	-8%[46.1 µM]	4	-3%
COc1ccnc(CSC(N)=Nc2cccc(C(F)(F)F)c2)c1	20µM*	3%	-13%	-21%	.	-4%
COc1ccc(S(=O)(=O)Nc2cc3c4c(oc3c3ccccc23)CCCC4=O)cc1	7.9µM*	18%[38.3 µM]	1%	-3%[46.1 µM]	11	-10%
O=c1c2c3c(sc2n(CCN2CCCCC2)c(=O)n1Cc1ccco1)CCCCC3	5.6µM*	40%[38.3 µM]	-16%	?	11	-1%
Cc1ccc(C(=O)OCn2nnc3ccccc3c2=O)cc1[N+](=O)[O-]	?	4%	.	5%	.	.
Cc1sc(NC(=O)CCl)c(C(=O)c2ccccc2)c1C	0.71µM*	65%[38.3 µM]	28µM*	7.9µM*	-10[1.84 µM]	-5%
CC(C(=O)NCc1ccco1)n1cc(C(=O)c2ccco2)c2ccccc21 (stereo unspecified)	-2%	12%[38.3 µM]	-9%	-9%[46.1 µM]	4	-2%
Cc1ccc(C(=O)CC(=O)c2cc(Cl)ccc2O)cc1	-2%	14%[38.3 µM]	28µM*	-22%[46.1 µM]	3	?
SMILES	ALDH1A1 block	IMPase Li cell	HPGD block	NPSR antagonist	IMPase inh	12-hLO inh
Cc1ccccc1NC(NC(=O)OCCn1c([N+](=O)[O-])cnc1C)C(Cl)(Cl)Cl (stereo unspecified)	-9%	6%	-17%	-1%	-3	6%
Cc1nc(NC(=O)COC(=O)c2ccc(S(=O)(=O)N3CCc4ccccc4C3)cc2)c(Cl)cc1Cl	?	10µM*	.	-11%	.	.
Cc1n[nH]c(C)c1N1C(=O)c2cccc3cc(Br)cc(c23)C1=O	-9%	-17%[38.3 µM]	-20%	7%[46.1 µM]	-26	0%
COC(=O)CN1C(=O)S/C(=C/c2ccc(N3CCCCC3)o2)C1=O	0.28µM*	18%[38.3 µM]	-11%	?	-3	-7%
COc1ccc(/C=N/NC(=O)Cn2nc([N+](=O)[O-])cc2C)c(OC)c1OC	-3%	.	.	-1%	.	.
CC1CCCC(C)N1C(=O)CSCc1ccc(Cl)cc1 (stereo unspecified)	22µM*	21%[38.3 µM]	-16%	-16%[46.1 µM]	-4	-5%
CCCCC/C=N/NC(=O)c1[nH]c2ccc([N+](=O)[O-])cc2c1C	?	.	.	34%	.	.
Nc1n[nH]c(=S)n1/N=C1/C(=O)Nc2ccccc21	7.9µM*	30%	.	-13%	.	.
O=C(COc1ccccc1)N1CCN(c2ncnc3c2cnn3-c2ccccc2)CC1	7.1µM*	23%[38.3 µM]	-12%	-1%[46.1 µM]	6	6%
O=C(NCC1CCCN(Cc2ccccc2F)C1)c1cccc(C(F)(F)F)c1 (stereo unspecified)	0%	20%	.	-4%	.	.
CN(C)c1ccc(/C=N/NC(=O)c2ccc3nc[nH]c3c2)cc1	18µM*	.	.	38%	.	.
NC(=S)NNC(=O)Nc1ccc(Cl)c(Cl)c1	28µM*	0%	-20%	9%	.	-8%
O=C(Nc1nc2ccc(S(=O)(=O)N3CCCC3)cc2s1)c1ccco1	?	-5%	-17%	-45%	.	3%
Cc1ccc2[nH]c(=O)c(CNC(C)(C)C)cc2c1	?	-2%[38.3 µM]	?	-7%[46.1 µM]	-2	-6%
Cc1[nH]c2ccccc2c1C(=O)CN1CCCCC1C (stereo unspecified)	20µM*	14%[38.3 µM]	-19%	-15%[46.1 µM]	-1	-20%
O=C(O)/C=C/c1ccc(-c2cccc(C(F)(F)F)c2)o1	?	-9%	.	-18%	.	.
CN1CCN(C(=S)c2ccc(Br)cc2)CC1	-39%	.	.	-7%[46.1 µM]	6	2%
O=C(O)COc1ccc(C(=O)Cc2ccc3c(c2)OCCCO3)c(O)c1	22µM*	-10%[38.3 µM]	?	?	3	-16%
COc1cc(CNc2ncn[nH]2)ccc1OCC(=O)NC(C)(C)C	-3%	9%	.	-21%	.	.
Cc1cccc(C(=O)n2c(=S)nc3ccccn32)c1	10µM*	12%[38.3 µM]	22µM*	-18%[46.1 µM]	-8	-2%
O=[N+]([O-])c1ccc(N2CCN(c3ccccc3F)CC2)c(S(=O)(=O)N2CCOCC2)c1	?	.	.	-19%[46.1 µM]	-3	5%
O=C(C1CCN(C2CC(=O)N(c3cccc(Cl)c3)C2=O)CC1)N1CCCC1 (stereo unspecified)	3.2µM*	11%[38.3 µM]	-20%	-7%[46.1 µM]	14	-10%
COc1cc(C2Nc3ccc4ncccc4c3C3=C2C(=O)CC(C)(C)C3)cc(OC)c1O (stereo unspecified)	13µM*	2%[38.3 µM]	-13%	-13%[46.1 µM]	11	3%

Compound activity as filed in PubChem.
